Screens (PubChem BioAssay)
Cav32 inh: Cav3.2 calcium influx blockers – cell-based, Fluo-4 calcium fluorescence, FDSS, MLSMR library, primary screen; Cav3.2-expressing cells; stronger effect = lower value; B-score at 10 µM; 4% of 100,000 active;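 active = single-dose well whose peak fluorescence ratio is a statistical outlier from its plate by either plate-standardised score or position-corrected B-score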
CYP2C9 activ: human CYP2C9 activators, primary screen, biochemical, luminescence. 1.4% of 96,000 active. recombinant CYP2C9, luciferin-H conversion; stronger effect = higher value; factor 1 = untreated enzyme, 0 = blocked. activation factor at 5 µM. AID 1024, 2008. Cytochrome P450 2C9 (Homo sapiens), P11712;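 active = activation factor of 2 or more for CYP2C9 at a 5 µM dose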;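 also: 0 = sulfaphenazole-blocked wells and 1 = vehicle-only wells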
Target sequence (P11712 whole entry, looked up): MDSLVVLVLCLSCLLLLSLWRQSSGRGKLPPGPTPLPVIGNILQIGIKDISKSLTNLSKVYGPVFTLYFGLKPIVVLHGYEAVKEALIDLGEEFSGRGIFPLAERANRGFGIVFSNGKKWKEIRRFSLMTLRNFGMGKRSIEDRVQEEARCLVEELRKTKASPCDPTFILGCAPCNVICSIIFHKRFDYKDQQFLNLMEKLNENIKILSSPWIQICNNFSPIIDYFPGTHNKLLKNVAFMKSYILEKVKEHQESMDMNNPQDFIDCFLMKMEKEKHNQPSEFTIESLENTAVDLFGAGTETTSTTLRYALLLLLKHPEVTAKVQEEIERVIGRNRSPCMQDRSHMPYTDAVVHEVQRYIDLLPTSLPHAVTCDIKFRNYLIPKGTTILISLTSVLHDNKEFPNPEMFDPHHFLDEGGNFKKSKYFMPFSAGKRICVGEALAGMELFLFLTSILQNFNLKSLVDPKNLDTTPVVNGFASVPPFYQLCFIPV
CYP2C19 inhib: blockers of cytochrome P450 2C19 activity – biochemical, luminescence, ADME assay, primary screen; P33261; CYP2C19 Supersomes, luciferin-H EGE luminescence, 30 min; 21% of 96,000 active; inhibition, % at 5 µM;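 active = CYP2C19 inhibition above a set limit at 5 µM in the primary screen, cut at about 50% in these data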;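 also: plate controls were negative control wells for no effect and 2.5 mM tranylcypromine positive control for full effect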
CYP2C9 inhib: blockers of cytochrome P450 2C9 activity – biochemical, luminescence, ADME assay, primary screen; CYP2C9 Supersomes, luciferin-H conversion; AID 777, 2007; P11712; 20% of 96,000 active; inhibition, % at 5 µM;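 active = blocking of liver enzyme CYP2C9 beyond about 50% at 5 µM, limit read from the data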
CYP2C19 act: human CYP2C19 activators, primary screen, biochemical, luminescence; recombinant CYP2C19, luciferin-H EGE luminescence; stronger effect = higher value; 0 = fully inhibited enzyme, 1 = untreated enzyme; activation factor at 5 µM; 96,000 tested, under 10 active;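 active = activation factor of at least 2 at 5 µM in the primary screen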;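 also: 0 = wells with 2.5 mM tranylcypromine and 1 = vehicle-only wells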
The depositor's hits bear a star; · = not tested or not shown. Most compounds without a hit are left out; they make up all but 27% or so of the library.

SMILES | Cav32 inh | CYP2C9 activ | CYP2C19 inhib | CYP2C9 inhib | CYP2C19 act
O=C1C=C(c2ccc3c(c2)OCO3)CCC1 | 1.7 | · | · | · | ·
COc1ccc(C(O)c2nc3ccccc3s2)cc1 (centres undefined) | · | 0.6 | 62* | 39 | 0.4
CCC(C)NC(=O)Cc1cn(C)c2ccccc12 (centres undefined) | 1.1 | 1.2 | 60* | -19 | 0.4
COc1cccc(C2NC(=O)NC(C)=C2C(=O)OCCSC)c1OC (centres undefined) | -0.013 | · | · | · | ·
CCOC(=O)C(C(=O)OCC)C(CC(=O)C1CC1)c1ccccc1 (centres undefined) | -1.7 | 1 | 19 | 1 | 0.8
O=C(COC(=O)c1ccc(S(=O)(=O)Nc2ccccc2)cc1)NCc1ccco1 | -0.78 | 0.2 | 42 | 75* | 0.6
CN(C)C(=O)c1ccccc1-c1ccccc1 | -0.04 | 0.9 | 23 | 6 | 0.8
CCc1ccc(S(=O)(=O)NCc2cn3c(C)csc3n2)s1 | 0.29 | 1.2 | 78* | -20 | 0.2
COc1ccc(OC)c(S(=O)(=O)N2CCN(C)CC2)c1 | 0.74 | 0.9 | 45 | 12 | 0.5
COCc1nc2ccccc2n1Cc1ccc(Br)cc1 | -1.5 | 0.1 | 100* | 90* | 0
Cc1n[nH]c(C)c1S(=O)(=O)N1CCCC(C(=O)Nc2nccs2)C1 (centres undefined) | 1.5 | 0.3 | 61* | 73* | 0.4
CC(O)C(=O)NCCOCCOCCNC(=O)C(C)O (centres undefined) | 0.35 | 0.6 | 66* | 44 | 0.3
CC1(C)N=C(c2ccc(Cl)cc2)C(=O)N1 | 0.51 | 0.7 | 87* | 34 | 0.1
COc1cc(C(=O)NCc2nnc(SCC(=O)N3CCc4ccccc43)o2)cc(OC)c1OC | · | 0.2 | 64* | 79* | 0.4
O=C(NCCC1=CCCCC1)C1CCN(S(=O)(=O)c2cccc3nsnc23)CC1 | -0.8 | · | · | · | ·
N=C1C(c2nc3ccccc3c(=O)[nH]2)=C(O)CN1CCc1ccccc1 | -0.48 | 0.4 | 63* | 60* | 0.4
N#Cc1nc(-c2ccco2)oc1N1CCN(c2ccccc2)CC1 | -1.8 | 0.8 | 40 | 19 | 0.6
Cc1oc(=O)c(NC(=O)c2ccccc2)cc1C(=O)c1ccccc1 | -0.4 | 0.9 | 35 | 14 | 0.7
Cc1ccc(-c2noc(C3CCN(S(=O)(=O)c4ccc5c(c4)OCCO5)CC3)n2)o1 | -1.3 | 1.2 | 5 | -20 | 0.9
Cc1cc(=O)[nH]c2c1c(C)nn2C1CCOC(C)(C)C1 (centres undefined) | 0.43 | 1.1 | -6 | -7 | 1.1
O=c1[nH]c2ccccc2n1CCC1CCCCC1 | -2.2 | 0.4 | 93* | 56* | 0.1
COc1ccc(C2(C(=O)N3CCOCC3)CCOCC2)cc1OC | 0.26 | 1.1 | 2 | -9 | 1
O=C(NCCc1ccccc1)C(=O)NCC1CCCO1 (centres undefined) | 0.68 | 0.9 | 12 | 6 | 0.9
Cc1ccc(-c2csc(NC(=O)CSc3ncn(-c4ccccc4)n3)n2)cc1 | -0.13 | 0.3 | 64* | 67* | 0.4
O=C(O)C1CCCCC1C(=O)NCCc1c[nH]c2ccccc12 (centres undefined) | · | 0.7 | 75* | 33 | 0.2
SMILES | Cav32 inh | CYP2C9 activ | CYP2C19 inhib | CYP2C9 inhib | CYP2C19 act
CC(C)n1c(CCC(=O)O)ccc1-c1ccccc1 | 1.1 | 0.9 | 14 | 11 | 0.9
COc1ccc(NC(=O)C2CCCN2S(=O)(=O)c2ccc3c(c2)CCC(=O)N3)cc1 (centres undefined) | -4.1* | 0.1 | 31 | 90* | 0.7
CCOC(=O)C1=C(O)/C(=C\c2ccc(CNC(=O)C(=O)Nc3ccccc3)o2)N=C1C | -0.95 | 0.5 | 20 | 49 | 0.8
CCOC(=O)c1oc2ccc(S(=O)(=O)n3nc(-c4ccccc4)cc3N)cc2c1C | -0.55 | 0 | 31 | 98* | 0.7
CC1C(c2ccccc2)C(C#N)(C#N)C2(C#N)C(=O)NC1(N)C2C (centres undefined) | -0.66 | 0.7 | 98* | 34 | 0
COC(=O)c1c(-c2ccc3ccccc3c2)csc1NC(=O)Cc1ccc(OC)c(OC)c1 | · | 0.2 | 48 | 80* | 0.5
Cc1ccc(C2C=C(c3ccccc3)Nc3ncnn32)cc1 (centres undefined) | -0.46 | · | · | · | ·
CCS(=O)(=O)N1Cc2ccccc2CC1C(=O)Nc1ccc(C)cc1 (centres undefined) | -0.22 | 0.4 | 86* | 61* | 0.1
O=C(Cc1c[nH]c2ccccc12)NCc1ccc2c(c1)OCO2 | -1.9 | 0.5 | 94* | 53* | 0.1
CCn1nc(C(=O)O)c(=O)c2cc3c(cc21)OCO3 | 0.92 | · | · | · | ·
Cc1sc(NC(=O)c2cccc([N+](=O)[O-])c2)c(C(N)=O)c1-c1ccc(C(C)(C)C)cc1 | -0.98 | 0.6 | -6 | 44 | 1.1
CCN1CNC(=S)N(c2cc(C)ccc2C)C1 | -0.54 | 1.1 | -3 | -7 | 1
COc1ccc(CCNC(=O)/C=C/c2ccc(C)cc2)cc1OC | -1.2 | 1.4 | 30 | -43 | 0.7
CCCCNCCCOc1cccc(Cl)c1Cl | -0.24 | 1.3 | 27 | -26 | 0.7
CN(c1ccc(C(=O)Nc2ccccc2Sc2ccccc2)cc1)S(C)(=O)=O | · | 0.5 | 30 | 46 | 0.7
Cc1cc(C(=O)CSc2nn3c(=O)c(C(C)(C)C)nnc3s2)c(C)n1-c1ccc(F)cc1 | -2.1 | 0.4 | 31 | 58* | 0.7
O=C1CCCC2=C1C(c1ccco1)Nc1ccc3ccccc3c12 (centres undefined) | 0.66 | 1 | 14 | -5 | 0.9
CC(=O)c1ccc(N2CCC(c3cc(-c4ccc(Cl)cc4)n[nH]3)CC2)c([N+](=O)[O-])c1 | 0.053 | 0.4 | 56* | 57* | 0.4
COCC(C)NC(=O)C1CC(c2cccc(Br)c2)=NO1 (centres undefined) | 0.19 | 2.1* | 0 | -110 | 1
COc1ccc(NC(=O)C(C)Oc2ccc(/C(C)=N\O)cc2)cc1 (centres undefined) | -0.62 | 0.3 | 81* | 66* | 0.2
CC(=O)CSc1nnc(-c2ccc(S(=O)(=O)N3CCC(C)CC3)cc2)o1 | 0.038 | · | · | · | ·
Cc1nn(Cc2cccc(C(=O)Nc3ccn(Cc4ccccc4F)n3)c2)c(C)c1[N+](=O)[O-] | -4.3* | 0.8 | 5 | 16 | 1
CCCCOc1ccccc1NC(=O)CC1SC(=NCC)N(CC)C1=O (centres undefined) | -3.6 | 1.1 | 69* | -14 | 0.3
c1ccc2c(c1)ncn2CCC1CCCCC1 | -0.76 | 0.4 | 92* | 58* | 0.1
Cc1ccc(N/C=C/C(=O)C(C)(C)C)c(O)c1 | -0.74 | 0.6 | 14 | 39 | 0.9
COc1ccc(C)cc1NC(=O)CSc1nnc(CC(=O)Nc2cccc(C(F)(F)F)c2)n1C | -0.8 | 1.2 | 16 | -18 | 0.8
CC(C)Cc1nc(N2CCN(C(=O)Cc3ccccc3)CC2)c(C#N)c2c1COC(C)(C)C2 | · | 0.5 | 27 | 46 | 0.7
CCc1ccc(NC(=O)N(CCN(C)C)C(C)c2cccnc2)cc1 (centres undefined) | -0.54 | 0.8 | 16 | 15 | 0.8
